Source: PubChem BioAssay
An excerpt weighted towards active compounds, which were near 4% of everything screened.
TRHR ag: qHTS for Small Molecule Agonists and Allosteric Enhancers of Human TRH Receptor: Primary Screen for Agonists; Thyrotropin-releasing hormone receptor (Homo sapiens), P34981; TRHR cells, calcium flux fluo-8, FDSS agonist mode; activation, % at 2 µM; actives 0.18% (n = 360,000); AID 493084, 2011
Target sequence (P34981 whole entry, looked up): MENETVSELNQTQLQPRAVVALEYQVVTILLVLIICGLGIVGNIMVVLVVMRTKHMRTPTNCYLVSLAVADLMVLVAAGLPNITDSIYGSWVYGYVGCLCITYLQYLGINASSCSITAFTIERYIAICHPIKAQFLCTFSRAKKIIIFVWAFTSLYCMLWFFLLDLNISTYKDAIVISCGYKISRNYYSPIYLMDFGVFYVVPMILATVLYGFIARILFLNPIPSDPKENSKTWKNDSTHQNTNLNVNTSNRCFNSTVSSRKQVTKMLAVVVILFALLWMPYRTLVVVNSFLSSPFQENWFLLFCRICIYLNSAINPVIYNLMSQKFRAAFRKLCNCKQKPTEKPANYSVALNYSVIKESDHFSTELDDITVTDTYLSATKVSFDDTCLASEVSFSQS
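TRHR-expressing cells, plated overnight in medium with 10% serum, were loaded with fluo-8 calcium dye at room temperature. After a 10 s baseline, library compound was pin-added and calcium release was recorded kinetically (ex 480/em 530) as agonist response.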
GRP78 ERSR act: qHTS for Inducers of the Endoplasmic Reticulum Stress Response (ERSR) in Human Glioma: qHTS; U87-MG GRP78 promoter luciferase reporter, 16 h; Potency, µM, hits mostly activators; actives 0.02% (n = 420,000); AID 602332, 2012; active = well fitted activation curve with a large enough effect; note: series mostly up to about 76 µM; nearly all actives have a fitted effect of over 35% in size
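ERSR induction read as luciferase luminescence (Bright-Glo, 10 min at room temperature) in stably transfected human U87-MG glioma cells exposed to compounds for 16 h, using GRP78 as sensor.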
TRHR enhancer: qHTS for Small Molecule Agonists and Allosteric Enhancers of Human TRH Receptor: Primary Screen for Enhancers. Thyrotropin-releasing hormone receptor (Homo sapiens), P34981. TRHR cells, fluo-8 calcium fluorescence, EC20 TRH enhancement. enhancement, % at 2 µM. actives 0.66% (n = 360,000); in the data active = enhancement above about 30%
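TRHR-expressing cells loaded with fluo-8 calcium dye were read kinetically (ex 480/em 530) during compound addition, then stimulated with an EC20 of TRH (10 nM final). Enhancement of the Gq-mediated intracellular calcium response was scored.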
D1 potentiator: Potentiators of Human D1 Dopamine Receptor: qHTS; D(1A) dopamine receptor (Homo sapiens), P21728; HEK293 TREx D1 cells, calcium flux, dopamine EC20 potentiation; potentiation, % at 10 µM; actives 0.036% (n = 360,000); AID 504651, 2011; in the data active = potentiation above about 30%
D1 antag: Antagonist of Human D 1 Dopamine Receptor: qHTS. AID 504652, 2011. D(1A) dopamine receptor (Homo sapiens), P21728. HEK293 TREx D1 cells, calcium flux, dopamine EC80; hits give low values. activity change, negative = inhibition, % at 10 µM. actives 3.2% (n = 360,000); in the data active = activity change below about -30%
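HEK293 T-REx cells expressing inducible, force-coupled D1 receptor; no-wash Ca dye, 30–90 min RT. Cmpd → 180 s read at 1 Hz → EC80 DA → 180 s read.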
D1 ag: Allosteric Agonists of the Human D1 Dopamine Receptor: qHTS | AID 504660, 2011 | actives 1% (n = 360,000) | HEK293 T-REx D1 cells, calcium flux, agonist mode | activation, % at 2 µM | D(1A) dopamine receptor (Homo sapiens), P21728
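Agonism was scored from calcium flux recorded over 180 s (1 read/s) after pintool compound addition, following a 10-cycle baseline. Cells were inducible force-coupled HEK293 TREx D1, plated overnight at 30 C and loaded with no-wash calcium dye.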
Of the large screens only hits and unclear results are named; the others gave an inactive call. Cut-off read from the data, not from the text of the source, unless noted: active = activation above about 30%; inactive = the rest.

COc1ccccc1CN1CCCC2(CCN(C(=O)c3c(C)noc3C)CC2)C1	none (no result: TRHR ag, TRHR enhancer, D1 potentiator, D1 antag, D1 ag)
Cc1nn(Cc2ccccc2)c2sc(C(=O)NCc3cccnc3)cc12	D1 antag -47
O=S(=O)(c1ccc(Cl)c(C(F)(F)F)c1)N1CCN(CC(O)COc2ccccc2F)CC1 (configuration not stated)	none (no result: D1 potentiator)
COc1cc(/C=N/NC(=O)c2ccc(N)cc2)ccc1OC(=O)c1cccc(C)c1	D1 antag -41
O=C(Nc1cccc(F)c1)C1CCN(S(=O)(=O)c2ccc3[nH]c4c(c3c2)CCCCC4)CC1	D1 antag -32
CC(C)c1nnc(NC(=O)CCN2C(=O)c3ccccc3C2=O)s1	none
O=C(Cc1ccccc1)N/N=C/c1cccc([N+](=O)[O-])c1	none
O=c1c2cnn(-c3ccccc3)c2ncn1Cc1ccccn1	D1 antag -40.8
Cc1cc(/C=N/NC(N)=S)c(C)n1-c1cccc(Cl)c1	none
CC1CCN(CCNC(=O)CN(C)S(=O)(=O)c2cccc3nsnc23)CC1	D1 antag -31
Cc1cnc(CNc2cc(-c3ccccc3Cl)ncn2)cn1	none (no result: TRHR ag, TRHR enhancer, D1 potentiator, D1 antag, D1 ag)
NS(=O)(=O)c1ccc(NC(=O)c2cccc3ccccc23)cc1	D1 antag -36
Cc1cc(NC(=O)COC(=O)CCS(=O)(=O)c2ccc(Cl)cc2)no1	none
O=C(CSc1cccc2cccnc12)Nc1ccc(S(=O)(=O)N2CCOCC2)cc1	none
O=C(CSc1ccsc1[N+](=O)[O-])N1CCN(c2ccccc2)CC1	D1 antag -31
COc1cc(NC(=O)C(=O)NNC(=O)C2CCCCC2)c(OC)cc1Cl	none
COc1ccc(Cl)cc1NC(=S)NCCCN1CCCC1=O	none
CC1(C)Cc2nc3sc(C(N)=O)c(N)c3cc2CO1	none
Clc1cccc(/C=N/Nc2ncnc3ccccc23)c1	GRP78 ERSR act inconclusive, TRHR enhancer 31.0
CCOC(=O)C1=CCN(S(=O)(=O)c2ccccc2F)C1c1ccc(C)cc1 (configuration not stated)	none (no result: TRHR ag, TRHR enhancer, D1 potentiator, D1 antag, D1 ag)
Cc1cc(C(=O)N2CCCC(Nc3ccccc3)C2)c2ccc(F)cc2n1 (configuration not stated)	D1 antag -33
COc1ccc(O)c(C(=O)c2cc(C#N)c(=O)n(-c3ccc(Cl)cc3)c2)c1	none
O=C(N/N=C/c1cccnc1)c1ccccc1OCc1cccc(Br)c1	none
CN(Cc1ccccc1)S(=O)(=O)c1ccc2[nH]c(=O)oc2c1	D1 antag -38
CCN(CC)/C(=N\S(=O)(=O)c1ccc(F)cc1)c1ccccc1	none
CCOc1ccc(NC(=O)Nc2nc(SCC)ns2)cc1	D1 antag -41
CN1CCc2cc(O)c(O)cc2C(c2ccccc2)C1 (configuration not stated)	D1 antag -88
CN(CCc1ccccn1)C(=O)c1ccc(OC(F)(F)F)cc1	none
CCOc1ccc(/C=C/C2=Cc3c(sc(NC(=O)CSc4n[nH]c(N)n4)c3C#N)C(C)(C)C2)cc1	D1 potentiator 31.4, D1 ag 60.0
O=C(CC1C(=O)NCCN1Cc1ccc(F)cc1)NCCOc1cccnc1 (configuration not stated)	none
O=C(CNS(=O)(=O)c1c(Cl)cccc1Cl)OCc1csc(-c2ccccc2)n1	D1 antag -48
Cc1c(C(=O)NCc2ccccc2)sc2nc3n(c(=O)c12)CCCCC3	D1 ag 45
CCOC(=O)c1[nH]c2ccc(OCC)cc2c1NC(=O)CN1CCN(c2ccccc2)CC1	none
N#Cc1c(-c2ccc(C(F)(F)F)cc2)cc(-c2ccccc2)[nH]c1=S	D1 antag -31
COc1cccc(-n2c(SCC(=O)NCC3CCCO3)nc3c([nH]c4ccccc43)c2=O)c1 (configuration not stated)	none
CCn1c2ccccc2c2cc(NC(=O)COC(=O)c3ccccc3F)ccc21	none
Cc1nnsc1NC(=O)OCc1ccc(Cl)cc1Cl	D1 antag -33
Cc1ccc(C(=O)/C=C/N(C)C)cn1	none
Cn1nnnc1Sc1ncnc2scc(-c3ccc4ccccc4c3)c12	none (no result: GRP78 ERSR act)
N#Cc1c(C#N)c(-c2ccccc2)n(-c2ccc(C(=O)O)cc2)c1N	none
CC(NC(=O)c1cc(-c2cccnc2)nc2ccc(Br)cc12)C1CCCO1 (configuration not stated)	D1 antag -34
Cc1cc(OC(=O)c2c(C)cc(OC(=O)c3c(C)cc(O)cc3O)cc2O)cc(O)c1C(=O)O	none (no result: TRHR ag, TRHR enhancer, D1 potentiator, D1 antag, D1 ag)
COc1ccc(CN2CCN(c3cc(C)nc4c5c(C)cc(C)nc5nn34)CC2)cc1F	D1 antag -38
CCOC(=O)N1CCC(NC(=O)CCCC(=O)O)CC1	D1 antag -33
CCOC(=O)C1=C(C)NC(C)=C(C(=O)OC)C1c1ccco1 (configuration not stated)	none
Cc1nc2ccccn2c1C(=O)NNS(=O)(=O)c1ccc(Cl)cc1	TRHR enhancer 33.0
COc1ccc(C(C)=O)cc1COc1ccccc1[N+](=O)[O-]	none
O=C(COC(=O)C1CC(=O)N(C2CCCCC2)C1)c1ccc(F)cc1 (configuration not stated)	none
COc1ccc(CNc2ncnc3c2[nH]c2ccccc23)cc1	D1 antag -41.6, D1 ag 32.6
CN(C)c1ccc(/C=C2/SC(=O)N(CCN=C3NS(=O)(=O)c4ccccc43)C2=O)cc1	D1 ag 40
CC(Oc1ccccc1Cl)C(=O)Nc1ccc(S(=O)(=O)N2CCOCC2)cc1 (configuration not stated)	none (no result: TRHR ag, TRHR enhancer, D1 potentiator, D1 antag, D1 ag)
O=C(O)C1(c2ccccc2)CCN(S(=O)(=O)c2ccc(F)c(F)c2)CC1	none
Cn1cccc1Cc1nnc(SCC(N)=O)n1-c1ccc(F)cc1	none
CC(C)(C)NC(=O)CN(C(=O)C1CSC(=O)C1)c1ccc2c(c1)OCCO2 (configuration not stated)	D1 antag -36
